Results taken from PubChem BioAssay (NCATS).
Unmarked numbers belong to inactive results. Inconclusive results are not listed. Where a call stands in place of a potency, no number is given. The source made the active and inactive calls. Unless noted, the call rests on the fitted dose curve; in most records, active means well fitted cell-killing curve with a large enough effect; inconclusive means small, poorly fitted or top-dose-only effect, or effect the other way; inactive means flat fitted curve, though single readings scatter.

How the values were obtained:
SKOV3 = assay: Primary qHTS to identify gynecologic anti-cancer compounds using libraries of approved drugs and bioactive compounds (AID 1345084); settings: Gynecologic cancer cell panel viability, ATPlite luminescence, 48 h; series mostly up to 57.5 µM; further: nearly all actives have a fitted effect of over 55% in size; further: potency means the concentration at half of the fitted maximal effect
Procedure, shortened: (§1)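 ATP-based viability (ATPlite), 1,000 cells/well, 16 h pre-incubation, 48 h compound at 37 C, 5% CO2, 15 min RT before read.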

Tov-21-G = assay: as above; settings: Gynecologic cancer cell panel viability, ATPlite luminescence, 48 h; series mostly up to 57.5 µM
Procedure, shortened: as §1

Tov112D = assay: as above; settings: Gynecologic cancer cell panel viability, ATPlite luminescence, 48 h; series mostly up to 57.5 µM
Procedure, shortened: as §1

[1] = target: Nuclear receptor subfamily 1 group I member 2 (Rattus norvegicus) (UniProt Q9R1A7); assay: qHTS assay for small molecule activators of the rat pregnane X receptor (rPXR) signaling pathway (AID 651751; call rule not given here); settings: rPXR reporter cells, luciferase (One-Glo), 24 h
[2] = qHTS assay for small molecule activators of the human pregnane X receptor (PXR) signaling pathway (AID 720659; call rule not given here)

Sequence of Nuclear receptor subfamily 1 group I member 2 (Rattus norvegicus) (Q9R1A7 whole entry, looked up): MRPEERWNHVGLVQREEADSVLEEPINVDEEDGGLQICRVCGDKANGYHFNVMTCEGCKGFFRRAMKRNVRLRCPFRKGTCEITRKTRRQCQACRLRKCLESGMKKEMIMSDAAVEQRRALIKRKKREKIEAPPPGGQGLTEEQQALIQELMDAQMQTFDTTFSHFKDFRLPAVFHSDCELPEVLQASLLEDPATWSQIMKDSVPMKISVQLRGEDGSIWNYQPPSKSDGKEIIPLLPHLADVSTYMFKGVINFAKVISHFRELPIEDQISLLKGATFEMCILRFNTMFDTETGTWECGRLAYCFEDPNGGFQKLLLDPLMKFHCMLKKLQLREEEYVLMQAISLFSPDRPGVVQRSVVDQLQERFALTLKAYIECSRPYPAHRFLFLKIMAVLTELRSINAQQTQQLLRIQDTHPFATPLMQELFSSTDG

Structure (SMILES) | Potency (SKOV3) | Potency (Tov-21-G) | Potency (Tov112D) | max response [1] | outcome [2]
CC(=O)OC1CCC2(C)C(CCC3(C)C2CC=C2C4CC(C)(C)CCC4(C)CCC23C)C1(C)C(=O)O (stereo not drawn) | inactive | inactive | inactive |  | 
COc1cccc(OC)c1-c1ccc(C[C@H](NC(=O)c2c(Cl)cccc2Cl)C(=O)O)cc1 | inactive | inactive | inactive |  | 
C=C[C@H]1[C@H](O[C@@H]2O[C@H](CO)[C@@H](O)[C@H](OC(=O)/C=C/c3ccc(O)c(OC)c3)[C@H]2O)OC=C2C(=O)OCC[C@]21O | inactive | inactive | inactive |  | 
COc1cc(C(=O)OC[C@@]2(O)CO[C@@H](O[C@H]3[C@H](Oc4ccc(O)cc4)O[C@H](CO)[C@@H](O)[C@@H]3O)[C@@H]2O)cc(OC)c1O | inactive | inactive | inactive |  | 
CC(C)(O)[C@@H]1CC[C@]2(CO)[C@@H](O)CC[C@](C)(O)[C@H]2[C@@H]1O[C@@H]1O[C@H](CO)[C@@H](O)[C@H](O)[C@H]1O | inactive | inactive | inactive |  | 
CN(C)CC(c1ccc(O)cc1)C1(O)CCCCC1 (stereo not drawn) | inactive |  | inactive |  | 
C=C1C(=O)OC[C@H]2C(C(=O)O)=CC3CC(C)(C)C[C@@]132 (stereo partly drawn) | inactive | inactive | inactive |  | 
C[C@@H]1O[C@@H](O[C@H]2[C@@H]3C=CO[C@@H](O[C@@H]4O[C@H](CO)[C@@H](O)[C@H](O)[C@H]4O)[C@@H]3[C@@]3(CO)O[C@@H]23)[C@H](O)[C@H](OC(=O)/C=C/c2ccc(O)c(O)c2)[C@H]1O |  | inactive |  |  | 
COC(O)(CC(C)C)C1Oc2cc(C)[nH]c(=O)c2O1 (stereo not drawn) | inactive | inactive | inactive |  | 
CNC(C)C(=O)NC(C(=O)N1CCCC1C(=O)Nc1cccc2ncccc12)C(C)C (stereo not drawn) | 7.94 µM (active) |  | inactive |  | 
CN(C)C(=O)C(O)C(Cc1ccccc1)NC(=O)c1cc2cc(Cl)ccc2[nH]1 (stereo not drawn) | inactive |  | inactive |  | 
COC(=O)C1=CO[C@@H](O[C@@H]2O[C@H](CO)[C@@H](O)[C@H](O)[C@H]2O)[C@@H]2[C@@H](C)[C@@H](O)C(O)[C@H]12 (stereo partly drawn) |  | inactive | inactive |  | 
C[C@H]1CC[C@H]2[C@@H](C=C[C@@](C)(O)[C@]2(C)C(=O)CCO)C1 | inactive | inactive | inactive |  | 
Cc1nnc(-c2sc(NC(=O)[C@H](C(C)C)n3c(=O)[nH]c4ccccc4c3=O)nc2C)o1 | inactive |  | inactive |  | 
CC1=C2CC(=O)C(C)CC/C=C(\C)CC2(O)OC1=O (stereo not drawn) | inactive | inactive | inactive |  | 
CC(C)[C@](O)(c1ccc2cc(OC(F)F)c(OC(F)F)cc2c1)c1cn[nH]n1 |  | inactive | inactive |  | 
COc1cc(C(=O)OCC2=CCC3C(C(=O)O)=COC(O[C@@H]4O[C@H](CO)[C@@H](O)[C@H](O)[C@H]4O)C23)ccc1O (stereo partly drawn) | inactive | inactive | inactive |  | 
O=C(/C=C/c1ccccc1)OC[C@H]1O[C@@H](OC(=O)c2cc(O)c(O)c(O)c2)[C@H](O)[C@@H](O)[C@@H]1O |  | inactive | inactive |  | 
COc1ccc(-c2ccn(CC[C@](C)(C(=O)NO)S(C)(=O)=O)c(=O)c2)c(F)c1 |  | 25.1 µM (active) |  |  | 
CC(C)=CCC(O)[C@](C)(O)C1[C@H](O)C[C@@]2(C)C3CC=C4C(C[C@H](O)[C@@H](O[C@@H]5O[C@H](CO)[C@@H](O)[C@H](O)[C@H]5O)C4(C)C)[C@]3(C)C(=O)C[C@]12C (stereo partly drawn) | inactive | inactive | inactive |  | 
COc1ccc(CCC(=O)c2c(O)cc(O[C@@H]3O[C@H](CO)[C@@H](O)[C@H](O)[C@H]3O[C@@H]3O[C@@H](C)[C@H](O)[C@@H](O)[C@H]3O)cc2O)cc1O | inactive | inactive | inactive | -0.0245% | inactive
COc1cc(O)cc2c1C(=O)OC(C)C2 (stereo not drawn) | inactive | inactive | inactive |  | 
O=C(CCc1ccccc1)c1c(O)c([C@@H]2O[C@H](CO)[C@@H](O)[C@H](O)[C@H]2O)c(O)c([C@@H]2O[C@H](CO)[C@@H](O)[C@H](O)[C@H]2O)c1O | inactive | inactive | inactive |  | 
N#CC1C(=O)N=C(c2cc(Cl)ccc2O)C=C1c1cc(OCc2ccccc2)cc(OCc2ccccc2)c1 (stereo not drawn) | inactive | inactive | inactive |  | 
N#Cc1cccc(-c2nc(-c3cccnc3)no2)c1 | inactive | inactive | inactive |  | 
C[C@H]1[C@@H](O)[C@H](O)C2[C@]3(C)C([C@@H](O)[C@H]4OC(=O)[C@@H]1[C@@]24C)[C@](C)(O)C=C[C@H]3O[C@@H]1O[C@H](CO)[C@@H](O)[C@H](O)[C@H]1O (stereo partly drawn) |  | inactive | inactive |  | 
